Experimental data: PubChem BioAssay AID449739 (Vanderbilt High Throughput Screening Facility, 2010)
The whole screen tested about 100,000 compounds, of which about 4,200 (4.2%) were called active. This excerpt belongs to a sample that is enriched for actives. A number with no mark means an inactive call.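 Rule for the calls: active = single-dose well whose peak fluorescence ratio is a statistical outlier from its plate by either plate-standardised score or position-corrected B-score; inactive = the rest.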

biological target: Voltage-dependent T-type calcium channel subunit alpha-1H (Homo sapiens) (UniProt O95180); experiment: Cav3.2 calcium influx blockers – cell-based, Fluo-4 calcium fluorescence, FDSS, MLSMR library, primary screen (AID 449739); settings: Cav3.2-expressing cells, at 10 µM, hits give low values
Sequence (O95180 whole entry, looked up): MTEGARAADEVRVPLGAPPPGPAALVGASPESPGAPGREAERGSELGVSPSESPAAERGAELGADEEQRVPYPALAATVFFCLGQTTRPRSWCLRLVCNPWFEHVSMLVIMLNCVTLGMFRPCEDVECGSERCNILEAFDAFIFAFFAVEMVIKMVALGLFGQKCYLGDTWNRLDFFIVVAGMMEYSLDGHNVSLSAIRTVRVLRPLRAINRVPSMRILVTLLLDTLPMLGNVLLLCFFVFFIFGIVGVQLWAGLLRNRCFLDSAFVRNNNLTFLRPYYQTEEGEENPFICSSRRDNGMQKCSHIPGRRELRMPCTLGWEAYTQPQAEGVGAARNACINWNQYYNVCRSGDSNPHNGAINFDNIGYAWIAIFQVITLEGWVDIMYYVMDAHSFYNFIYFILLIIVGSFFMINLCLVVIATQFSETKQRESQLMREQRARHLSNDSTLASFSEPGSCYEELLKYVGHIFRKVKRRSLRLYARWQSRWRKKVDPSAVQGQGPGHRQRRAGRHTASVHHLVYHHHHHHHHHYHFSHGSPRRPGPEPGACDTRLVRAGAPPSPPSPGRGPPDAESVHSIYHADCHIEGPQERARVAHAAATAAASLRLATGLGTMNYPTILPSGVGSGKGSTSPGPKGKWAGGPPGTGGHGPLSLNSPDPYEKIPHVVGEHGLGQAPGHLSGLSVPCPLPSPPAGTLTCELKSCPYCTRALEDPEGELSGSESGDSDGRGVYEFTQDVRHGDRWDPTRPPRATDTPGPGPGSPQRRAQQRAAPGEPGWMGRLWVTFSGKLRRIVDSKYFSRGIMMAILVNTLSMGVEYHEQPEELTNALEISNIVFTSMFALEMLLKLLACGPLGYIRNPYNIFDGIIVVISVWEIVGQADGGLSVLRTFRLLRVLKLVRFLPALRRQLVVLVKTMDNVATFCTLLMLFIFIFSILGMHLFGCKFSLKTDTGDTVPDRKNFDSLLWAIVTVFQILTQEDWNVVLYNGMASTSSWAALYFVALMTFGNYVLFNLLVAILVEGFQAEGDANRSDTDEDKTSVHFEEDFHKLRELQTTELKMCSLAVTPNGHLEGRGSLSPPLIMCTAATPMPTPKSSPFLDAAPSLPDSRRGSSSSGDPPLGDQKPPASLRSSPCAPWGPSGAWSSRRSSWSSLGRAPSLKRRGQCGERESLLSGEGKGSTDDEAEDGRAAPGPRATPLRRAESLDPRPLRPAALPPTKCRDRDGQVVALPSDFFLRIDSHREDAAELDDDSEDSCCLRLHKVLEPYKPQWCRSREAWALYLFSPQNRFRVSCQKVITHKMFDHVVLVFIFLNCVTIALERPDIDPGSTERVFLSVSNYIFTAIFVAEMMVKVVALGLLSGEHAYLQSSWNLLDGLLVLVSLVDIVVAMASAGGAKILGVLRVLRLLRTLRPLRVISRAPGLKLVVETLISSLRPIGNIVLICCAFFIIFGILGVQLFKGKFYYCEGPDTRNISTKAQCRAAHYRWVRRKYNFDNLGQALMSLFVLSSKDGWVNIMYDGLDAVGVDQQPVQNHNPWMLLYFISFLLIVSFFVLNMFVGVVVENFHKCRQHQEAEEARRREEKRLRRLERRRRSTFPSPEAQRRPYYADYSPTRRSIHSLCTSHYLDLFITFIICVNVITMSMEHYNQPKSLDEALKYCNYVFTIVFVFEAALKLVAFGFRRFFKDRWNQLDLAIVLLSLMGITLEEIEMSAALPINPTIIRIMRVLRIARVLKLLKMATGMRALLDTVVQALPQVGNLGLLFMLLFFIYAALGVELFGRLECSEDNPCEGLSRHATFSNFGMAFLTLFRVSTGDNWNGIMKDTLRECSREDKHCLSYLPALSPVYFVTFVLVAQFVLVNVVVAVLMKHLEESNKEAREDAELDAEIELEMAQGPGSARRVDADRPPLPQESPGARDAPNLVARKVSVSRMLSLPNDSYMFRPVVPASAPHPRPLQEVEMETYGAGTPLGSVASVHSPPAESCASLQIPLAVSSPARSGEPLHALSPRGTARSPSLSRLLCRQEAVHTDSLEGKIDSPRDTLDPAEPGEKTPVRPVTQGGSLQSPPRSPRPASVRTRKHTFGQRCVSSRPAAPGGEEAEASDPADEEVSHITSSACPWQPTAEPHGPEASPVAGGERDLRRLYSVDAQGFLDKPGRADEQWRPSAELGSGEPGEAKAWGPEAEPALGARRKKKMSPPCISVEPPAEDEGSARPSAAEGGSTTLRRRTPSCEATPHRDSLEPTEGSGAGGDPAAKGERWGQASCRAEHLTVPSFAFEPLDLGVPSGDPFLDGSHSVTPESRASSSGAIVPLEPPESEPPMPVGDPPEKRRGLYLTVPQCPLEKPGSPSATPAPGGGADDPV

Q: `Cc1cccc(NC(=S)NCc2ccc3[nH]c4c(c3c2)CCCC4)c1` was tested. Which B-score did it give?
A: -3.54

Q: How did the B-score turn out when `CC1=CC(C)(C)N(C(=O)CSc2nnc(-c3ccccc3)o2)c2ccc(C)cc21` was run?
A: -4.16 (active)

Q: `COc1ccc(C#Cc2c(-c3ccc(OC)cc3)oc3ccc(-c4ccc5c(c4)OCO5)cc23)cc1` was tested. Which B-score did it give?
A: -2.98

Q: Which B-score does the source give for `COC(=O)C1=C(Nc2ccc(C)cc2)C=C(C)C(C(=O)OC)C1c1ccc(F)cc1` (stereo not drawn) here?
A: -5.1 (active)

Q: How did the B-score turn out when `C#CCNC(=O)C1=C[C@@H](c2ccccc2)[C@H](CCCO)[C@@H](OCC)O1` was run?
A: 1.09

Q: With `Cc1c(C(=O)OC(C)C)sc(NC(=O)c2cccnc2)c1C#N` as the compound, how does the B-score read?
A: -2.15

Q: Which B-score does the source give for `O=C(CSC1=Nc2ccccc2C2=NC(CC(=O)NCc3ccco3)C(=O)N12)NCc1ccco1` (stereo not drawn) here?
A: 0.442

Q: How did the B-score turn out when `C=CCn1c(N)cc(=O)nc1SCC(=O)Nc1cccc2ccccc12` was run?
A: -0.0155

Q: With `O=C1c2ccccc2S(=O)(=O)N1CC(O)Cn1c2ccccc2c2ccccc21` (stereo not drawn) as the compound, how does the B-score read?
A: -5.05 (active)

Q: How did the B-score turn out when `COc1ccc(OC)c(/C=N/NC(=O)CSc2nnc(C)n2-c2ccccc2)c1` was run?
A: 2

Q: How did the B-score turn out when `COc1cc(C2OC(c3cc(OC)c(OC)c(OC)c3)C(C)C2C)cc(OC)c1OC` (stereo not drawn) was run?
A: -2.38

Q: `COc1ccc(CC(=O)Nc2sc(Cc3ccccc3)c(C)c2C(N)=O)cc1` was tested. Which B-score did it give?
A: -0.493

Q: With `c1cncc(-c2nnc3n2C2(CCCCC2)Cc2ccccc2-3)c1` as the compound, how does the B-score read?
A: 0.419

Q: Which B-score does the source give for `COc1ccc(CCN(C)C(=O)C2CCCN(Cc3ccc(OC)c(OC)c3)C2)cc1OC` (stereo not drawn) here?
A: -0.0096

Q: With `CCOC(=O)C1=C(CSc2nccn2C)NC(=O)NC1c1ccc(OC)cc1` (stereo not drawn) as the compound, how does the B-score read?
A: 0.905

Q: `COc1ccc(-n2c(SCC(=O)Nc3sc4c(c3C#N)CCCC4)nnc2-c2ccc(O)cc2)cc1` was tested. Which B-score did it give?
A: -0.184

Q: With `Cc1ccc(C(=O)NNC(=O)OC(C)(C)C)c(Cl)c1` as the compound, how does the B-score read?
A: -0.27

Q: With `COc1ccc(CNC(=O)[C@@H]2CC=C[C@@H]3CCN(C4CC4)C(=O)[C@@H]32)cc1` as the compound, how does the B-score read?
A: 1.86

Q: Which B-score does the source give for `O=C(Cc1ccc(S(=O)(=O)N2CCOCC2)s1)NCCC(c1ccccc1)c1ccccc1` here?
A: -6.74 (active)

Q: `CCOC(=O)/C(=C\c1ccc([N+](=O)[O-])cc1)C(=O)c1cc(C(C)=O)c(Nc2ccccc2)s1` was tested. Which B-score did it give?
A: 0.717

Q: How did the B-score turn out when `CCN(CC)c1ccc(NC(=O)c2ccc(Cl)nc2)cc1` was run?
A: -0.986

Q: With `Cc1ccc(-c2nc3ccccc3[nH]2)cc1NC(=O)c1sc2ccccc2c1Cl` as the compound, how does the B-score read?
A: -3.3

Q: Which B-score does the source give for `CC(C)(C)NC(=O)NC(=O)COC(=O)CCC1CCCCC1` here?
A: -0.871

Q: `CCOc1ccc(NC(=O)CC2C(=O)N(c3ccccc3)C(=O)N2CCOC)cc1` (stereo not drawn) was tested. Which B-score did it give?
A: 0.221

Q: `C/C=C(/C)C(=O)Nc1cccc(C2=NOC3(C2)C[C@@H](C(N)=O)N(C(=O)C2(C)CC2)C3)c1` (stereo partly drawn) was tested. Which B-score did it give?
A: -0.695

Q: `Cc1nn(C)c(Oc2ccc(Cl)cc2)c1C=O` was tested. Which B-score did it give?
A: -0.0899

Q: With `C1=C(CCNc2ncnc3c2cnn3-c2ccccc2)CCCC1` as the compound, how does the B-score read?
A: -0.0964

Q: With `Cn1nc(C(F)(F)F)c(C(=O)Nc2cccc(C(F)(F)F)c2)c1SCc1ccc(Cl)cc1` as the compound, how does the B-score read?
A: -4.7

Q: How did the B-score turn out when `Cc1ccc(C(=O)Nc2ccc3c(c2)OCO3)cc1S(=O)(=O)N1CCCCC1` was run?
A: -5.28 (active)

Q: For `Cc1cc(C(=O)CSc2nc(N)cc(=O)[nH]2)c(C)n1CCc1ccc(Cl)cc1`, which B-score is on record?
A: 0.737

Q: For `COCOc1cc(O)c(C(=O)/C=C/c2ccc(OCOC)c(OCOC)c2)c(OCOC)c1`, which B-score is on record?
A: 0.785

Q: Which B-score does the source give for `O=C(CNC(=O)Cc1ccccc1)NCC(=O)OCC(=O)c1ccccc1Cl` here?
A: 0.107

Q: With `Cc1cc(C)cc(NC(=O)c2cccc(NC(=O)C3C4CC5OC(=O)C3C5C4)c2)c1` (stereo not drawn) as the compound, how does the B-score read?
A: -0.673

Q: `CCCCc1nc2ccccc2c(=O)n1NC(=O)c1c(O)c2cccc3c2n(c1=O)CC3` was tested. Which B-score did it give?
A: -7.27 (active)

Q: For `COc1cccc(N(CC(=O)Nc2cccc(N(C)S(C)(=O)=O)c2)S(C)(=O)=O)c1`, which B-score is on record?
A: -1.19

Q: With `CCc1ccc2ncc(C(=O)c3ccccc3)c(N3CCOCC3)c2c1` as the compound, how does the B-score read?
A: -0.907

Q: `O=C(Nc1ccc(N2CCN(C(=O)c3ccccc3)CC2)c(Cl)c1)c1cccnc1` was tested. Which B-score did it give?
A: 1.44

Q: `O=C(CCCN1C(=O)c2cccc3cccc(c23)C1=O)N1CCN(Cc2ccc3c(c2)OCO3)CC1` was tested. Which B-score did it give?
A: -2.86

Q: For `C#CCOCCOCCOCCNc1nc(N2CCN(C(=O)C([C@@H](C)CC)n3cc(C(N)COC(=O)C(F)(F)F)nn3)CC2)nc(N2CCN(C(=O)[C@H](Cc3ccc(O)cc3)n3cc(C(N)[C@H](C)CC)nn3)CC2)n1` (stereo partly drawn), which B-score is on record?
A: 0.00651

Q: For `CC(Sc1nc2c([nH]c3ccccc32)c(=O)n1C)c1ccccc1` (stereo not drawn), which B-score is on record?
A: 0.215

Q: Which B-score does the source give for `Fc1ccc(-c2nnc(CSc3nnc(-c4ccc5c(c4)OCO5)o3)o2)cc1` here?
A: -0.34

Q: `Cc1ccccc1-c1nc(CS(=O)(=O)CC(=O)N2CCc3ccccc3C2)c(C)o1` was tested. Which B-score did it give?
A: -4.63 (active)

Q: `O=C(c1ccccc1Oc1ccccc1)N1CCN(c2ccc(F)cc2)CC1` was tested. Which B-score did it give?
A: -4.99 (active)

Q: With `N#Cc1nc(-c2ccc(OCc3ccccc3)cc2)oc1NCCCN1CCOCC1` as the compound, how does the B-score read?
A: -0.428

Q: How did the B-score turn out when `CC(C)(C)c1ccc(C(=O)NCCC(=O)NCc2ccco2)cc1` was run?
A: -0.22

Q: How did the B-score turn out when `CCOC(=O)c1cccc(NC(=O)c2ccc(F)cc2F)c1` was run?
A: 0.631

Q: For `O=C(COc1ccc2c(C(F)(F)F)cc(=O)oc2c1)Nc1ccc2c(c1)OCCO2`, which B-score is on record?
A: -0.232

Q: `Cc1cccc(NC(=S)Nc2ccc(Br)cc2)c1` was tested. Which B-score did it give?
A: -1.14

Q: `Cc1cc(N2C(=O)C(=O)/C(=C(/O)c3ccc(Cl)cc3)C2c2cccc(Br)c2)no1` (stereo not drawn) was tested. Which B-score did it give?
A: -7.89 (active)

Q: For `COCCCn1c(Cc2csc(Nc3cccc(Cl)c3)n2)nnc1SCC(=O)OC1CCCCC1`, which B-score is on record?
A: -7.39 (active)

Q: How did the B-score turn out when `CC(C)CNC(=O)CC(c1ccccc1)c1c(O)ccc2ccccc12` (stereo not drawn) was run?
A: -6.12 (active)

Q: With `O=C(Nc1ccc(-c2csc(Nc3cccc(C(F)(F)F)c3)n2)cc1)c1cccc(C(F)(F)F)c1` as the compound, how does the B-score read?
A: 0.00365

Q: Which B-score does the source give for `C=C1C2C[C@H](O)C(C)(C)[C@@]2(O)[C@H](O)C[C@]23C[C@@](C)(O)[C@H](CC[C@H]12)[C@H]3O` (stereo partly drawn) here?
A: 0.00132

Q: For `CCOC(=O)C1Nc2ccc(C(F)(F)F)cc2C2C=CCC12` (stereo not drawn), which B-score is on record?
A: -0.137

Q: For `O=C(NC1CC1)C1=C[C@H](c2coc3ccccc3c2=O)C[C@H](OCCCCO)O1`, which B-score is on record?
A: 0.0579

Q: With `CCOC(=O)C(C)Sc1nc2ccccc2c(=O)n1CC1CCCCC1` (stereo not drawn) as the compound, how does the B-score read?
A: -2.88

Q: With `CC1Cc2ccccc2N1CC(=O)Nc1ccc2c(c1)OC(F)(F)O2` (stereo not drawn) as the compound, how does the B-score read?
A: -4.17 (active)

Q: For `Cc1ccc(C)n1C(Cc1ccccc1)C(=O)O` (stereo not drawn), which B-score is on record?
A: 1.91

Q: For `Cn1cnc([N+](=O)[O-])c1Sc1ccccc1`, which B-score is on record?
A: 0.333

Q: `O=C(CSc1nnc(-c2ccccn2)n1-c1ccccc1)Nc1ccc2c(c1)OCO2` was tested. Which B-score did it give?
A: 0.144

Q: `Cc1[nH]n(-c2cccc(Cl)c2)c(=O)c1/C=N/n1c(C)nc2ccccc2c1=O` was tested. Which B-score did it give?
A: -5.96 (active)

Q: For `O=C(CSc1ncnc2c1cnn2CCc1ccccc1)Nc1ccc(F)cc1`, which B-score is on record?
A: 0.0976

Q: For `O=C(CN1CCN(C(=O)c2ccco2)CC1)Nc1ccc2c(c1)OCO2`, which B-score is on record?
A: 0.902

Q: With `O=C1CC2(CCCC2)Oc2ccc(Cl)cc21` as the compound, how does the B-score read?
A: -0.0281

Q: For `CC(C)(C)CN1C(=O)C(=O)NC[C@H]1Cc1cccc2ccccc12`, which B-score is on record?
A: 0.844

Q: Which B-score does the source give for `Cc1[nH]n(-c2cccc(Cl)c2)c(=O)c1-c1ccc(Cl)cc1` here?
A: -7.48 (active)

Q: With `CCO[C@H]1OC(C(=O)O)=C[C@@H](C2CCCCC2)[C@@H]1CCCO` as the compound, how does the B-score read?
A: -0.908

Q: `CCOC(=O)CN1C(=O)N[C@@H](c2ccc(Br)cc2)C(C(C)=O)=C1C` was tested. Which B-score did it give?
A: 1.08

Q: How did the B-score turn out when `COC(=O)c1c(-c2cccs2)csc1NC(=O)CSc1ncnc2sc(C)c(C)c12` was run?
A: -0.978

Q: How did the B-score turn out when `COc1ccc(-n2c(Cc3cccn3C)nnc2SCC(=O)Nc2cc(C)cc(C)c2)cc1` was run?
A: -8.52 (active)

Q: Which B-score does the source give for `CCCCC1=CC2=CC(=O)C(C)(OC(=O)CC)C(=O)C2=CN1CCCOC(C)C` (stereo not drawn) here?
A: 0.761

Q: With `C=CCn1c(SCC(=O)NCc2ccccc2)nnc1-c1cc(Br)ccc1O` as the compound, how does the B-score read?
A: -6.89 (active)

Q: With `CCCCC(=O)Nc1nc(C)c(-c2csc(Nc3ccc(Cl)cc3)n2)s1` as the compound, how does the B-score read?
A: 0.015

Q: How did the B-score turn out when `O=[N+]([O-])c1ccc(NCCCN2CCOCC2)c(Cl)c1` was run?
A: 0.715

Q: `Cc1ccc(S(=O)(=O)Oc2ccc(/C=N/NC(=O)c3c(Cl)cnn3C)cc2)cc1` was tested. Which B-score did it give?
A: 0.419

Q: `C=CCn1c(SCC(=O)Nc2nc3ccccc3s2)nnc1-c1ccccc1O` was tested. Which B-score did it give?
A: -5.9 (active)

Q: `O=C(NCc1cc(C(F)(F)F)cc(C(F)(F)F)c1)C1CC(c2cccc(F)c2)=NO1` (stereo not drawn) was tested. Which B-score did it give?
A: -0.916

Q: With `O=C(O)/C=C/C(=O)Nc1ccc(F)cc1F` as the compound, how does the B-score read?
A: 0.769

Q: `Cc1ccc2cc(CCNC(=O)c3ccc4c(c3)OCO4)c(=O)[nH]c2c1` was tested. Which B-score did it give?
A: 0.446

Q: `c1ccc(-c2ccnc3nc(-n4cccc4)nn23)cc1` was tested. Which B-score did it give?
A: 0.354

Q: Which B-score does the source give for `CC1=NN(Cc2ccccc2)C(=O)/C1=C/c1ccc(N(C)C)cc1` here?
A: -2.13

Q: `O=c1cc(-c2ccccc2)[nH]c2cc(F)ccc12` was tested. Which B-score did it give?
A: -1.92

Q: `C#CCO[C@@H]1C[C@H](n2cnc3c(=O)[nH]c(NC(=O)C(C)C)nc32)O[C@@H]1CO` was tested. Which B-score did it give?
A: 0.0144

Q: `N#Cc1c(C(F)(F)F)cc(-c2ccccc2)nc1SCC(=O)N1CCOCC1` was tested. Which B-score did it give?
A: 1.07

Q: With `Cc1cccc(C(=O)Nc2ccc(C(=O)/C=C/c3cccs3)cc2)c1` as the compound, how does the B-score read?
A: -1.78

Q: `O=C(CCCCn1c(=O)[nH]c2ccccc2c1=O)NCc1ccc2c(c1)OCO2` was tested. Which B-score did it give?
A: -0.0333

Q: Which B-score does the source give for `CCn1c(COc2ccc(OC)cc2)nnc1SCC(=O)Nc1cc(OC)ccc1OC` here?
A: -0.694

Q: For `CCOC(=O)N1CCN(C(=O)CN(c2ccc(C)c(C)c2)S(=O)(=O)c2ccccc2)CC1`, which B-score is on record?
A: -1.16
